Among the data in ChEMBL document CHEMBL3988442, “University of Dundee, Small-Polar-MMV Screening Library” (2021) are Percent Effect values, retold here.

For some of these results: Potency and affinity values are given separately.

Holding throughout (design): scale not given: direction of the effect not stated beside the values
Assay [1] has as its target Protein translocase subunit SecA (Escherichia coli (strain K12)) (UniProt P10408). Put plainly: Assay to Identify E. coli SecA ATPase Inhibitors. In kind it is functional. As to conditions: 30 µM.
Assay [2] has as its target T1, Ubiquitin-activating enzyme e1, putative (Leishmania donovani (strain BPK282A1)) (UniProt E9BSI1).
T1 sequence (whole entry): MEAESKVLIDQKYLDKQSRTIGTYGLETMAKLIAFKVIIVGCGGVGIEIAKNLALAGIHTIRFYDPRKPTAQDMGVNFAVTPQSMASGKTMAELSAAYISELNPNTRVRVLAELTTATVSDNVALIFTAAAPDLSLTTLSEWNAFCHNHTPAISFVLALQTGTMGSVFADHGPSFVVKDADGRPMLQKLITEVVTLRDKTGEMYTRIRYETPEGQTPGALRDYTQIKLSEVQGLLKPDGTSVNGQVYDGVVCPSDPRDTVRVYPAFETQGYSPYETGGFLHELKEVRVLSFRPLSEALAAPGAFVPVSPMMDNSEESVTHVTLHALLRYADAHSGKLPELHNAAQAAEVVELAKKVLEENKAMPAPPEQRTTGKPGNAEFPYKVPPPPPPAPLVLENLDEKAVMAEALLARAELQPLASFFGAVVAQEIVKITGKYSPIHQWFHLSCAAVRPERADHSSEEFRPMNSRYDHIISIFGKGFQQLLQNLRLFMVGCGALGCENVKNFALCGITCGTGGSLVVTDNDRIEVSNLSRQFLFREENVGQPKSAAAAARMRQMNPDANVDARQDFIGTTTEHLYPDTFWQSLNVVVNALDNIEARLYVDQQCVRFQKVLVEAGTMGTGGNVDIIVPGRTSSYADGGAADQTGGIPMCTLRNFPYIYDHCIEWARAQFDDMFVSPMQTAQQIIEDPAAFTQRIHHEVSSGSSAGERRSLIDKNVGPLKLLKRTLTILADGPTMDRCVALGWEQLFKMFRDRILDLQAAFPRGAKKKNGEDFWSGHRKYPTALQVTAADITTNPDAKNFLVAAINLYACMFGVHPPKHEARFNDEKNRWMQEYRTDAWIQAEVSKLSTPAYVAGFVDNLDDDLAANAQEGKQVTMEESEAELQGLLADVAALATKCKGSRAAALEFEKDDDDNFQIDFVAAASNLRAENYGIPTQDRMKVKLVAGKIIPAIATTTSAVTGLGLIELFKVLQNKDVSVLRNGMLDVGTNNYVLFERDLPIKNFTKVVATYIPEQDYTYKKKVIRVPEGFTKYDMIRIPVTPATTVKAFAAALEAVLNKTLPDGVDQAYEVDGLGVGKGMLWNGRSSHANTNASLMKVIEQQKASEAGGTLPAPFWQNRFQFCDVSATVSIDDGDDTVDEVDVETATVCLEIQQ
The assay can be described thus: Leishmania donovani Ubiquitin Activating Enzyme (LdE1). It is filed as functional. To be noted: 30 µM.

Assay [3] deals with AMP-activated protein kinase, AMPK (Homo sapiens) (UniProt P54646+O43741+P54619+Q9UGJ0+Q9Y478+Q13131+Q9UGI9). The assay can be described thus: AMP-dependent Kinase enzyme assay. An in vitro enzyme assay that detects ADP turnover that is directly proportional to AMPK activity. This uses naive AMPK that is activated during the assay with MK-8722. It is filed as functional. As to conditions: 30 µM.

In assay [4] the target is Sialic acid-binding Ig-like lectin 9 (Homo sapiens) (UniProt Q9Y336). The assay can be described thus: Hs-Siglec9 ALPHAscreen SOP 20170721. To be noted: 10 µM. For orientation: Alpha assays give light when donor and acceptor beads are brought close together.
The test system of assay [5] is Trypanosoma cruzi. Put plainly: Trypanosoma cruzi phosphomannomutase and mannose-1-phosphate guanylyltransferase assay. In kind it is functional. To be noted: 10 µM.
Assay [6] concerns the target T2, Arginase-2, mitochondrial (Homo sapiens) (UniProt P78540).
T2 sequence (whole entry): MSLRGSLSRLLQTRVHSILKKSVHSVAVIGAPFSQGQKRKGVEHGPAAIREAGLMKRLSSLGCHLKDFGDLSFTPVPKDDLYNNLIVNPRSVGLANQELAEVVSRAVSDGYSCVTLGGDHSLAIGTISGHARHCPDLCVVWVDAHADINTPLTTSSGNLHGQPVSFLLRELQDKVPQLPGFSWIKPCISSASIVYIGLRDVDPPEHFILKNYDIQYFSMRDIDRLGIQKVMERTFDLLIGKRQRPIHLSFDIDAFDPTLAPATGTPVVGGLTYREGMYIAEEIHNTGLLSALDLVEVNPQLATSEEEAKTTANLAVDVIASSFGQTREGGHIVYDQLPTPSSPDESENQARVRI
Put plainly: in vitro enzyme assay to detect the production of urea directly proportional to the activity of Arginase II. Also: in the data most compounds retested in dose-response had high values. In kind it is functional. As to conditions: 33.3 µM.

The target in assay [7] is T3, Proteasome subunit beta (Trypanosoma cruzi) (UniProt O96673).
T3 sequence (whole entry): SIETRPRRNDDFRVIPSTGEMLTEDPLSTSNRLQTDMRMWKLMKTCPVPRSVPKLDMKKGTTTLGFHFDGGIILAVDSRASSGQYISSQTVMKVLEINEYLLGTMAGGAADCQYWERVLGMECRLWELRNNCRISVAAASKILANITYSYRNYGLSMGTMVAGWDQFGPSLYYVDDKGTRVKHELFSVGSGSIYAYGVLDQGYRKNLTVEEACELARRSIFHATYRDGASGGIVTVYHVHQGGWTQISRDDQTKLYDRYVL
Put plainly: Trypanosoma cruzi proteasome chymotrypsin-like activity (TcProtChymo) assay. Also: in the data most compounds retested in dose-response had high values. In kind it is functional. To be noted: 9.37 µM.

The species entered for assay [8] is Homo sapiens. The assay can be described thus: To identify inhibition of the IFN signalling (Jak-Stat) pathway via expression of an eGFP reporter gene under the control of an IFN-stimulated response element (ISRE) containing MxA promoter. In kind it is functional. To be noted: 30 µM. On the technique in general: In a reporter assay the amount or activity of a reporter protein is the signal.

Assay [9] deals with T4, Tyrosyl-tRNA synthetase, putative (Trypanosoma cruzi (strain CL Brener)) (UniProt Q4DSP6).
T4 sequence (whole entry): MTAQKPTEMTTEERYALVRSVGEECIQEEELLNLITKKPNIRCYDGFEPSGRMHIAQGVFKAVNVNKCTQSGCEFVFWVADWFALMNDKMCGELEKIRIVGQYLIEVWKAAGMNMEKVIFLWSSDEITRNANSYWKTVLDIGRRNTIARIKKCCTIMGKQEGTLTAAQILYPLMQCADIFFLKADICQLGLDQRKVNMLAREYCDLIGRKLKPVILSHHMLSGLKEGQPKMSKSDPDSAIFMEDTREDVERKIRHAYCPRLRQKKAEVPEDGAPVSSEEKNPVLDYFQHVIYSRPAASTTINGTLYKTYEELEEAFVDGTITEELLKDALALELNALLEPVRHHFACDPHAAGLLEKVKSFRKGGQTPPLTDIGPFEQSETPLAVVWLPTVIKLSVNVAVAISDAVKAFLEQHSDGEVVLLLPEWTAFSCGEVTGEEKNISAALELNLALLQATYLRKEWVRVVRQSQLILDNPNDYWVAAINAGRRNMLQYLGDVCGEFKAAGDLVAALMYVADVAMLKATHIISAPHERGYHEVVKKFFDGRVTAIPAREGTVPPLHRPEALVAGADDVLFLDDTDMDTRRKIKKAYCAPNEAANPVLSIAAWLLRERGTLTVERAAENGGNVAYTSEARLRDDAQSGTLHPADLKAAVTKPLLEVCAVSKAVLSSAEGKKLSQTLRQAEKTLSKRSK
The assay can be described thus: Trypanosoma cruzi tyrosyl tRNA synthetase (TcYRS) _High Tyrosine SOP. Also: in the data most compounds retested in dose-response had high values. It is filed as functional. To be noted: 30 µM.

Assay [10] concerns the target T4, Tyrosyl-tRNA synthetase, putative (Trypanosoma cruzi (strain CL Brener)). Put plainly: Trypanosoma cruzi tyrosyl tRNA synthetase (TcYRS) SOP. It is filed as functional. To be noted: 30 µM.
Assay [11] has as its target Chromo domain-containing protein 1 (Saccharomyces cerevisiae (strain ATCC 204508 / S288c) (Baker's yeast)) (UniProt P32657). Put plainly: ScCHD-1 Enzyme Inhibition Assay. Also: in the data most compounds retested in dose-response had high values. In kind it is functional. As to conditions: 30 µM.

Chromo domain-containing protein 1 (Saccharomyces cerevisiae (strain ATCC 204508 / S288c) (Baker's yeast)), sequence (P32657 whole entry, the tested form may be a part): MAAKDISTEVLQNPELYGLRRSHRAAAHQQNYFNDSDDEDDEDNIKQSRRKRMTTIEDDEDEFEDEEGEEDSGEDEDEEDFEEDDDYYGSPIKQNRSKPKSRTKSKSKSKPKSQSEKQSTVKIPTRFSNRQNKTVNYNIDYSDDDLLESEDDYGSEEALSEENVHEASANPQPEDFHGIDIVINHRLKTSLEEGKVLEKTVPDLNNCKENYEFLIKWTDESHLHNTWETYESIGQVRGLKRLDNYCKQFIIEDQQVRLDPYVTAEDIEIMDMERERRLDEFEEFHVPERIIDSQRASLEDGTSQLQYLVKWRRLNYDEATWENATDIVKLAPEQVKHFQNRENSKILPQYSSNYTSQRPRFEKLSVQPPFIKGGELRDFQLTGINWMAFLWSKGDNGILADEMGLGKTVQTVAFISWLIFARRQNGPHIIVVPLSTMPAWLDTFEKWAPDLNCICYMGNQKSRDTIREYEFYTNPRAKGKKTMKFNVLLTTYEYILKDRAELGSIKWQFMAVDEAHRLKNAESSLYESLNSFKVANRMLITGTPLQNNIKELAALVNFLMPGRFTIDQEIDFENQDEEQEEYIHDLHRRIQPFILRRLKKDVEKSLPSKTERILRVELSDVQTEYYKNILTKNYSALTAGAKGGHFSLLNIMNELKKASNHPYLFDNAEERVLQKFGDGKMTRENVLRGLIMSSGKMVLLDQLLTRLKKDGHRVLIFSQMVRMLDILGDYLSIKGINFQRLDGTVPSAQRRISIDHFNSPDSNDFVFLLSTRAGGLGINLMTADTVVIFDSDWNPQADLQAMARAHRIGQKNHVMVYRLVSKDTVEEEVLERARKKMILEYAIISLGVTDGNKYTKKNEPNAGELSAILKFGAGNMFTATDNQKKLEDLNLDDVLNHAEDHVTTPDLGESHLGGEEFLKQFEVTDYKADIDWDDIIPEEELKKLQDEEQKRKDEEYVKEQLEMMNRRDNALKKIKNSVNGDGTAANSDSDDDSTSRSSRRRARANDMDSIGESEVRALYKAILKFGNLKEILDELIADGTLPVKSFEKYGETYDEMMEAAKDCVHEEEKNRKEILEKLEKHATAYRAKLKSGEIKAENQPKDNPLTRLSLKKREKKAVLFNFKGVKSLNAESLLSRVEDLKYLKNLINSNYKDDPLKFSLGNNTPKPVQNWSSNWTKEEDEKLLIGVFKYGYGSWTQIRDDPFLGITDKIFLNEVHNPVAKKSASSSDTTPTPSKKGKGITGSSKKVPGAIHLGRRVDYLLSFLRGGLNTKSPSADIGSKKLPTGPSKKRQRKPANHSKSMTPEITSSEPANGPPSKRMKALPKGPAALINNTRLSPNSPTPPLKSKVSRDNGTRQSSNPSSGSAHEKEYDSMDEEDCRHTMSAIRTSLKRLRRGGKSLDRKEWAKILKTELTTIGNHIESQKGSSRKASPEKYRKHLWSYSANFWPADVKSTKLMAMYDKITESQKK
Sialic acid-binding Ig-like lectin 9 (Homo sapiens), sequence (Q9Y336 whole entry): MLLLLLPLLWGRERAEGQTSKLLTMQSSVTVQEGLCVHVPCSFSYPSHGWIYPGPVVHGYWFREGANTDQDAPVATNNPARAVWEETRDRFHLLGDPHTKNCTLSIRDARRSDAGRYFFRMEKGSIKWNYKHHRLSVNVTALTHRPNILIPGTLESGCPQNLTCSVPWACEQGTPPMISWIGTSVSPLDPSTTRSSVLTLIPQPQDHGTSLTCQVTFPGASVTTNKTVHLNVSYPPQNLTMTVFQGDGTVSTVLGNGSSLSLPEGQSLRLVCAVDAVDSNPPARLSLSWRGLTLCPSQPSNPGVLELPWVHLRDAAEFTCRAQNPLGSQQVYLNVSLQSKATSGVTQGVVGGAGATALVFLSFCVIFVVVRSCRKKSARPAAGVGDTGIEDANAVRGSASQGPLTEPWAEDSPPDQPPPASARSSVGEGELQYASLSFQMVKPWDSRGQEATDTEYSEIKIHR
Protein translocase subunit SecA (Escherichia coli (strain K12)), sequence (P10408 whole entry): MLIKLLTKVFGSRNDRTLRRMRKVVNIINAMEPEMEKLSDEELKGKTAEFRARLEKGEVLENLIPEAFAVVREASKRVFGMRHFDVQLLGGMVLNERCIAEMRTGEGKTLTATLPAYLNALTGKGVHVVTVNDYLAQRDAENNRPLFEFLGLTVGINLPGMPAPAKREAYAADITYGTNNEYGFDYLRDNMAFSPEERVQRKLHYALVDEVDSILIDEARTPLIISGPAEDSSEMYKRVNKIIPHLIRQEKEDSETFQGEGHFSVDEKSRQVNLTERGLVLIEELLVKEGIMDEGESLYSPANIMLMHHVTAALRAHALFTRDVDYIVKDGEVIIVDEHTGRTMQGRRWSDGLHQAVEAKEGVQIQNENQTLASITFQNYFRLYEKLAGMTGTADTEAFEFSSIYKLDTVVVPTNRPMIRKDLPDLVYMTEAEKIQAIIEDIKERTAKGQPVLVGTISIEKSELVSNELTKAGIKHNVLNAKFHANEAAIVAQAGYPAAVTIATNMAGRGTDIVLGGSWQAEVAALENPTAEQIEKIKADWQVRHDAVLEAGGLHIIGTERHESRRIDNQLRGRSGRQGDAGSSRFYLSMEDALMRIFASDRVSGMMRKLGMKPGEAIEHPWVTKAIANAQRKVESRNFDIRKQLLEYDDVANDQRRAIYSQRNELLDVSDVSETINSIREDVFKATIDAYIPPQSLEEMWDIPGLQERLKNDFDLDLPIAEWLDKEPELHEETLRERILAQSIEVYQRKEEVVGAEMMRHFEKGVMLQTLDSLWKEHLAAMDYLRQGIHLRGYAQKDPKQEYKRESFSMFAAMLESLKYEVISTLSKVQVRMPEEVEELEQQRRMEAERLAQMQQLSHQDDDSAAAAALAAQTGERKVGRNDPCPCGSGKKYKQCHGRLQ

`O=C(NCCN1CCOCC1)NCC(O)c1cccc(F)c1` (stereo not drawn): the Percent Effect in [1] was -4.85%; in [2] it was 16.2%; in assay [3] it was -10.5%; in assay [4] it was 13.6%; in assay [5], 5.75%; in assay [6], -6.01%. The Percent Effect was 4.68% in assay [7]; 10.8% in assay [8]; 5.42% in [9]; 11.1% in [10]; -10.8% in [11].

For `CCn1cnnc1CNC(=O)N1CCN(c2nc(C)c(C)s2)CC1`, the Percent Effect in [1] was -8.34%; in assay [2], 10.4%; in [3] it was -7.32%; in assay [4], 12.2%; in assay [5], 4.68%; in assay [6], -4.27%. Also, the Percent Effect in assay [7] is 0.676%; in [8] it was -2.89%; in assay [9] it was 5.83%; in [10], 19.5%; in assay [11], -9.23%.

Turning to `Cc1nn(C)c2cnn(CC(=O)NCCc3ccccc3)c12`, the Percent Effect in [1] was -4.41%; in [2], 6.67%; in [3], 5.28%; in assay [4], 4.15%; in assay [5] it was -2.16%; in assay [6], -12.5%. Also, the Percent Effect in [7] is 13.3%; in [8], 1.66%; in assay [9] it was 5.29%; in assay [10], 17.9%; in assay [11], -8.21%.

As for `Cc1cc(C)n(C2CN(CC(=O)NCC(C)(C)N3CCOCC3)C2)n1`, the Percent Effect in assay [1] is -1.83%; in assay [2] it was 8.86%; in assay [3] it was 2.81%; in assay [4], 2.3%; in assay [5], -1.13%; in [6], -0.645%. Moreover, the Percent Effect in [7] was 8.92%; in [8], 20.1%; in assay [9] it was 5.21%; in assay [10] it was 15.2%; in [11] it was -7.96%.

Regarding `CC(C)(N)CN1CCC(c2nnc(CN3CCCC3)n2C2CC2)CC1`, the Percent Effect in [1] is -7.06%; in assay [2] it was 8%; in assay [3], 3.2%; in assay [4], 2.76%; in [5] it was -0.0974%; in assay [6], 5.73%. The Percent Effect is 15.5% in [7]; 8.71% in assay [8]; 2.73% in assay [9]; 6.17% in assay [10]; -4.27% in assay [11].

Turning to `CCOCCCn1c(NC(=O)c2ccc(C)nc2)nc2ccccc21`, the Percent Effect in assay [1] was -10.1%; in assay [2], 7.79%; in [3] it was 10.5%; in assay [4], 3.52%; in assay [5], 2.25%; in [6] it was 0%. In addition, the Percent Effect was 4.56% in [7]; -7.49% in assay [8]; 4.85% in [9]; 14.6% in [10]; 0.139% in assay [11].

Take `Cc1c(C(=O)NCC2CCCO2)nnn1-c1cccc2c1CCN(C)C2` (stereo not drawn): the Percent Effect in [1] was -7.71%; in assay [2] it was 2.63%; in assay [3], -11.9%; in [4], -4.47%; in assay [5], -1.27%; in assay [6], 2.37%. For the same molecule, the Percent Effect is 6.42% in assay [7]; 27.2% in assay [8]; -1.06% in assay [9]; -2.6% in [10]; 88% in assay [11].

`Cn1cccc1C(CNC(=O)c1ccc(F)cc1F)N1CCCCCC1` (stereo not drawn): the Percent Effect in assay [1] is -3.52%; in assay [2] it was 15.6%; in assay [3], -9.64%; in assay [4], -10.9%; in assay [5] it was 6.21%; in assay [6] it was -3.23%. The Percent Effect was 17.9% in [7]; 11% in assay [8]; 8.47% in assay [9]; 21.8% in assay [10]; -12.6% in assay [11].
